# Sfp PPTase inh – inhibitors of Bacillus subtilis Sfp phosphopantetheinyl transferase | Q9F4F7 | Biochemical Sfp PPTase activity, qHTS | AID 1490 | Potency, µM, without a hit: largest response in the series, negative = inhibition, most hits filed as inhibitors | 310,000 tested, 3.5% active;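 further: the enzyme is Sfp with the accession as filed and its product quenches rhodamine fluorescence; 0% = enzyme reaction without inhibitor and -100% = no enzyme wells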
#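 With Hepes-Na pH 7.6 buffer containing 10 mM MgCl2, Sfp (15 nM) modified BHQ-2-YbbR (12.5 uM) using rhodamine-CoA (5 uM). Two reads 30 minutes apart at 525/598 nm yielded each well's rate.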
# G9a block – G9a (human) methyltransferase inhibition; G9a H3K9 monomethylation, AlphaScreen, 2 h; Potency, µM (doses to about 102 µM), for inactives: at the highest dose activity, negative = inhibition, actives largely listed as inhibitors; 350,000 tested, 8.8% active; AID 504332; further: on the % scale 0 is the no-effect control and ±100 the full control effect; nearly all actives have a fitted effect of over 75% in size
#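 G9a (20 nM) was preincubated 15 min with compound, then reacted 2 h at room temperature with 500 nM biotin-H3K9 peptide and 20 µM SAM. Monomethyl-H3K9 detected by AlphaScreen using anti-H3K9me1 antibody.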
# VDR inhibitor – inhibitors of human vitamin D receptor; P11473; VDR-SRC2-3 peptide fluorescence polarization, 2 h; Potency, µM, for inactives: max response, negative = inhibition, most hits filed as inhibitors; 400,000 tested, 0.93% active; further: on the % scale 0 is the no-effect control and ±100 the full control effect
#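 Fluorescence polarization assay measuring small-molecule disruption of VDR binding to the coregulator peptide SRC2-3. Compounds were pin-transferred (23 nl) into the reagent mix and incubated 2 h at room temperature before reading.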
# ALOX12 inh – blocks human arachidonate 12S-lipoxygenase; 580,000 tested, 1.1% active; AID 1671190; purified 12hLO, xylenol orange hydroperoxide absorbance; P18054; Potency, µM (titrated, usually from 108 µM), inactives show top-dose activity change, negative = inhibition, hits mostly inhibitors; further: on the % scale 0 is the no-effect control and ±100 the full control effect
# Target sequence (P18054 whole entry, looked up): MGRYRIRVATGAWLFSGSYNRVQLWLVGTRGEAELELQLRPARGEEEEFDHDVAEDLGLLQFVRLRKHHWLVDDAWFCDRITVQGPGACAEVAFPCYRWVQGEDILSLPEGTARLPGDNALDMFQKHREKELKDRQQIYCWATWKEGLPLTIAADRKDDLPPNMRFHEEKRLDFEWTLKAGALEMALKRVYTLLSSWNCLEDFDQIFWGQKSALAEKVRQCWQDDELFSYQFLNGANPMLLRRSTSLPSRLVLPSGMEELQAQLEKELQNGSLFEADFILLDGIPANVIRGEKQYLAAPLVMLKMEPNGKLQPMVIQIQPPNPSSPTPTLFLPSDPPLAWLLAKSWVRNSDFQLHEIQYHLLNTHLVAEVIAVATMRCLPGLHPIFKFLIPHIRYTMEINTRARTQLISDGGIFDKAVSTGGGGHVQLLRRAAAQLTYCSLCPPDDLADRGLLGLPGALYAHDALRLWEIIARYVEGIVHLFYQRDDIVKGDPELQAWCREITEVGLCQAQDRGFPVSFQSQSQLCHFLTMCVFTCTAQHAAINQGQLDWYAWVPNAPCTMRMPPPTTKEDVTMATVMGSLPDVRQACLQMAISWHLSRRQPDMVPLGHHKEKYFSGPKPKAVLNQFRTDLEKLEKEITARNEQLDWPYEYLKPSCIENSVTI
#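 Hydroperoxide product was detected by ferrous iron/xylenol orange as the 573 to 405 nm absorbance ratio. Arachidonic acid at 40 uM (final) was turned over for 30 min at room temperature by 150 nM human 12hLO, pH 7.0 Hepes buffer, after 15 min compound preincubation.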
# GRP78 ERSR act – ER stress response induction in glioma; Potency, µM, for inactives: at the top dose activation, hits mostly activators; 420,000 tested, 0.02% active; U87-MG GRP78 promoter luciferase reporter, 16 h; AID 602332; further: series mostly up to about 76 µM; % of control where 0% means no effect; nearly all actives have a fitted effect of over 35% in size
#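 Stably transfected U87-MG human glioma cells carrying a GRP78-based luminescent sensor were seeded at 1000 cells/well, pin-dosed with compounds and incubated 16 h. Luciferase reagent was then added, and end-point luminescence was read after 10 min at room temperature.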
# * = called active by the depositor; i = inactive; ? = inconclusive; · = not tested or not shown; [ ] = another dose, or the depositor's remark. The sample as a whole holds a higher share of hits than the screen did. The call rests on the fitted dose curve; in most records, active means well fitted curve in the direction sought with a large enough effect; inconclusive means small, poorly fitted or top-dose-only effect, or another doubt; inactive means no such curve, though single readings can be large; an effect the other way counts as inactive or inconclusive. Potency means the concentration at half of the fitted maximal effect.
SMILES,Sfp PPTase inh,G9a block,VDR inhibitor,ALOX12 inh,GRP78 ERSR act
CSc1nc(O)c(C(c2ccc(O)cc2)c2c(O)nc(SC)[nH]c2=O)c(=O)[nH]1,50µM*,10µM*,?,?,0%
O=C(Nc1ccc(S(=O)(=O)Nc2nccs2)cc1)c1ccncc1,·,·,·,-5%,-3%
N#Cc1ccc2c(c1)NC(=O)C1CCCN21 (stereo not drawn),-5%,14µM*,-8%,?,1%
COc1cc(Cl)c(C)cc1NCC(=O)Nc1cccc(S(=O)(=O)N2CCCC2)c1,·,11µM*,10%,485%,-3%
CCCNC(=O)c1cccc2c(=O)c(C)c(-c3ccccc3)oc12,·,·,·,0%,·
O=C1OC2(c3cc(I)c(O)c(I)c3Oc3c2cc(I)c(O)c3I)c2c(Cl)c(Cl)c(Cl)c(Cl)c21,?,·,5µM*,·,-10%
O=C(CN1CCN(Cc2ccccc2)CC1)N/N=C/C=C/c1ccco1,22%,?,-11%,3%,-6%
NS(=O)(=O)c1ccc(NC(=O)CSc2nnc(NC3CC3)s2)cc1,·,45µM*,-25%,?,-6%
O=C(c1cccc(F)c1)N1CCN(CC2CC3C=CC2C3)CC1 (stereo not drawn),-6%,10µM*,-4%,?,-1%
O=C(c1cc2ccccc2oc1=O)N1CCC(N2CCCCC2)CC1,·,·,·,-28%,·
COc1ccc(-n2c(Cc3cccn3C)nnc2SCC(=O)Nc2ccccc2)cc1,-1%,28µM*,-19%,i,-3%
Cc1ccc2nc(-c3ccc(NC(=O)CNC4CC4)cc3)sc2c1,-30%,7.1µM*,1%,-16%,0%
Cc1cc(SCC(NC(=O)c2ccccc2)C(=O)O)c2ccccc2n1 (stereo not drawn),·,·,·,-4%,·
O=C(OCC(=O)N1N=C(c2ccc(Cl)cc2)CC1c1ccco1)c1cncc(Br)c1 (stereo not drawn),·,·,71µM*,7.9µM*,1%
CC(C)CCNC(=O)c1cccc(S(=O)(=O)N2CCc3ccccc32)c1,-7%,-4%[59 µM],13%,0%,-2%
Cc1ccc(S(=O)(=O)CNC(=S)c2cccc(C)c2)cc1,3%,10µM*,4%,?,-7%
Cc1ccc(C)c(S(=O)(=O)c2c(N)n(/N=C/c3ccco3)c3nc4ccccc4nc23)c1,50µM*,50µM*,20%,-4%,-4%
Cc1ccc([C@@H]2[C@@H]3C(=O)N(C)C(=O)[C@@H]3[C@]3(C)C(=O)N(Cc4ccccc4)CC(=O)N23)o1,-11%,·,2%,·,-2%
CCCc1c(C(=O)NNc2ccc(C)cc2)cnn1-c1ccccc1,11%,4.5µM*,-22%,?,-4%
CC(C)C[C@@H]1N[C@H](C(=O)NCCN(C)C)Cc2cn(CC3CC3)c3cccc1c23,·,·,·,49%[176 µM],·
O=C(OCc1nc2scc(-c3ccccc3)c2c(=O)[nH]1)c1ccco1,·,?,-9%,0%,-2%
CC(=O)Nc1cccc(C(=O)N2CCC(n3cc(-c4nc(-c5ccccc5)no4)nn3)C2)c1 (stereo not drawn),·,·,·,2%,·
CCC1c2ccsc2CCN1C(=O)CNC(=O)c1ccccc1Cl (stereo not drawn),·,·,·,-17%,·
O=C1/C(=C\c2cccs2)CCC/C1=C/c1cccs1,-9%,?,40µM*,·,0%
Cc1ccsc1CN1CCCC(c2nc(-c3cccnc3)no2)CCNC(=O)CC1 (stereo not drawn),·,·,·,35%,·
SMILES,Sfp PPTase inh,G9a block,VDR inhibitor,ALOX12 inh,GRP78 ERSR act
Oc1ccccc1-c1nc(NCc2cccnc2)c2ccccc2n1,-19%,24%,-10%,-13%,-5%
CC1CN(C2=NC(=O)/C(=C3/C(=O)N(Cc4ccc(F)cc4)c4ccccc43)S2)CC(C)O1 (stereo not drawn),40µM*,·,?,?,-3%
CS/C(=N\S(=O)(=O)c1ccccc1)c1ccccc1,-16%,?,5%,-15%,1%
O=C(CSc1cn[nH]n1)Nc1cccc(C(=O)O)c1,35µM*,0.71µM*,45µM*,3%,0%
COc1cc(NC(=O)c2ccc(S(=O)(=O)N(C)c3ccccc3OC)cc2)cc(OC)c1,·,·,14%,-21%,-5%
CCCCN1C(=O)/C(=C/C=C2\N(C)c3ccccc3C2(C)C)SC1=S,-10%,?,·,·,·
CC1CCN(CCCCOc2cccc(C(C)C)c2)CC1,-8%,40µM*,-9%,?,-1%
Cc1ccc(-n2c(SCC(=O)N3Cc4ccccc4CC3C(=O)O)nnc2-c2cccnc2)c(C)c1 (stereo not drawn),11%,45µM*,-15%,-29%,-2%
CN(C)/[N+]([O-])=N/Oc1cc(ON=[N+]([O-])N2CCN(c3ncccn3)CC2)c([N+](=O)[O-])cc1[N+](=O)[O-],50µM*,·,-25%,·,2%
O=C(O)COc1ccc(-c2nccc3c2C(=O)N(Cc2ccccc2)CC(COc2ccc(Cl)cc2)O3)cc1 (stereo not drawn),·,·,·,4%,·
